According to PubChem BioAssay (NCI):
This is part of a sample that, as a whole, favours compounds with a hit. Of some 79,000 tested, about 15% had one in any assay. The source made the active and inactive calls. Cut-off read from the data, not from the text of the source: active = growth inhibition above about 70%; inactive = the rest.

Experiments:
[1] = NCI Yeast Anticancer Drug Screen. Data for the wt1 strain (AID 149);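 note: 0% = growth of vehicle-treated wt1 cultures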; conditions: S. cerevisiae wt1 strain (SPY 50644) growth inhibition, active compounds read high
Outline: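 Compounds are added to wt1 yeast cultures. Growth is then measured. Inhibition is expressed relative to vehicle-treated controls.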

[2] = NCI Yeast Anticancer Drug Screen. Data for the rad50EPP+ strain (AID 151);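 note: 0% = growth of vehicle-treated control cultures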; conditions: S. cerevisiae rad50 mutant strain, active compounds read high
Outline: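 In this screen, rad50EPP+ yeast were exposed to compounds. Growth inhibition was scored against vehicle-treated controls.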

[3] = NCI Yeast Anticancer Drug Screen. Data for the mgt1 strain (AID 153); conditions: S. cerevisiae mgt1 mutant growth inhibition, active compounds read high
Outline: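 mgt1 strain exposed; growth vs vehicle control recorded as inhibition.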

[4] = NCI Yeast Anticancer Drug Screen. Data for the rad50 strain (AID 155);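 note: 0% = growth of vehicle-only cultures of the same strain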; conditions: S. cerevisiae rad50 strain growth inhibition, active compounds read high
Outline: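 Inhibition values express reduced yeast growth in compound-treated cultures relative to vehicle-treated controls.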

[5] = NCI Yeast Anticancer Drug Screen. Data for the mec2-1 strain (AID 157); conditions: S. cerevisiae mec2-1 strain, active compounds read high
Outline: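 Vehicle-treated cultures served as reference for growth inhibition of compound-exposed mec2-1 yeast.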

[6] = NCI Yeast Anticancer Drug Screen. Data for the rad14 strain (AID 159);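 note: 0% = growth of vehicle-treated control cultures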; conditions: S. cerevisiae rad14 strain growth inhibition, active compounds read high
Outline: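 A mutant yeast strain defective in DNA damage repair is treated with compound; inhibition of its growth is scored against untreated, vehicle-exposed cultures.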

[7] = NCI Yeast Anticancer Drug Screen. Data for the sgs1 mgt1 strain (AID 161);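 note: 0% = growth of cultures given vehicle only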; conditions: S. cerevisiae sgs1 mgt1 strain, active compounds read high
Outline: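 Mutant yeast exposed to compound; growth scored against vehicle-only wells.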

[8] = NCI Yeast Anticancer Drug Screen. Data for the CLN2oe strain (AID 163);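 note: 0% = growth of vehicle-only control cultures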; conditions: S. cerevisiae CLN2oe strain, active compounds read high
Outline: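 Inhibition relative to vehicle-treated yeast is reported. Cells: strain with genetic alteration in cell-cycle control, grown with compound.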

[9] = NCI Yeast Anticancer Drug Screen. Data for the cln2 rad14 strain (AID 165);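 note: 0% = growth equal to vehicle treated cultures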; conditions: S. cerevisiae cln2 rad14 strain, active compounds read high
Outline: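 Each compound was tested on cln2 rad14 yeast. Inhibition of growth was calculated against vehicle-exposed controls.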

[10] = NCI Yeast Anticancer Drug Screen. Data for the bub3 strain (AID 167); conditions: S. cerevisiae bub3 mutant strain, active compounds read high
Outline: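 Steps: expose the mutant yeast strain to compound; grow alongside vehicle-treated cultures; measure growth; express inhibition against the vehicle cultures.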

[11] = NCI Yeast Anticancer Drug Screen. Data for the wt2 strain (AID 169);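 note: 0% = growth of vehicle-treated yeast cultures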; conditions: S. cerevisiae wt2 strain growth inhibition, active compounds read high
Outline: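 Inhibition of yeast growth was determined after compound treatment, normalised to controls receiving only vehicle.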

[12] = NCI Yeast Anticancer Drug Screen. Data for the mlh1 strain (AID 171);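 note: 0% = growth of vehicle-treated control cultures of the same strain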; conditions: S. cerevisiae mlh1 strain growth inhibition, active compounds read high
Outline: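 Vehicle-normalised growth inhibition of a repair- or checkpoint-altered yeast strain following compound treatment.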

[13] = NCI Yeast Anticancer Drug Screen. Data for the sgs1 strain (AID 173);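 note: 0% = growth of vehicle-only control cultures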; conditions: S. cerevisiae sgs1 mutant, active compounds read high
Outline: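 Screen format: yeast with repair or checkpoint alterations, compound exposure, growth read relative to vehicle.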

[14] = NCI Yeast Anticancer Drug Screen. Data for the mlh1 rad18 strain (AID 175); conditions: S. cerevisiae mlh1 rad18 strain growth inhibition, active compounds read high
Outline: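 Vehicle-treated cultures served as the reference for growth inhibition in a yeast strain carrying DNA damage repair alterations exposed to each compound.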

[15] = NCI Yeast Anticancer Drug Screen. Data for the rad18 strain (AID 177); conditions: S. cerevisiae rad18 mutant growth inhibition, active compounds read high
Outline: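 Test articles were incubated with altered yeast defective in DNA damage repair. Results are given as inhibition of growth versus vehicle.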

[16] = at 5.0 µM (retest, dose inferred, filed as 0.5)
[17] = at 50.0 µM (retest, dose inferred, filed as 5.0)

Measured: growth inhibition

CSc1ccc2c(c1)C(N1CCN(C)CC1)Cc1ccccc1S2 (stereo unspecified)
inactive: [1]; at 1.2 µM -58% | [1]; at 3.7 µM -61% | [1]; at 11.0 µM -57% | [1]; at 33.0 µM -6% | [2]; at 1.2 µM -27% | [2]; at 3.7 µM -45% | [2]; at 11.0 µM -37% | [2]; at 33.0 µM -4% | [3]; at 1.2 µM -33% | [3]; at 3.7 µM -31% | [3]; at 11.0 µM -49% | [4]; at 1.2 µM -34% | [4]; at 3.7 µM -47% | [4]; [16] 28% | [4]; at 11.0 µM -25% | [4]; [17] 67% | [5]; at 1.2 µM -75% | [5]; at 3.7 µM -83% | [5]; [16] 15% | [5]; at 11.0 µM -4% | [6]; at 1.2 µM -55% | [6]; at 3.7 µM -36% | [6]; at 11.0 µM 5% | [8]; at 1.2 µM -17% | [8]; at 3.7 µM 5% | [8]; at 11.0 µM 13% | [8]; at 33.0 µM 52% | [10]; at 1.2 µM -68% | [10]; at 3.7 µM -46% | [10]; at 11.0 µM 14% | [11]; at 1.2 µM -59% | [11]; at 3.7 µM -35% | [11]; at 11.0 µM -46% | [11]; at 33.0 µM 6% | [12]; at 1.2 µM -67% | [12]; at 3.7 µM -68% | [12]; at 11.0 µM -37% | [13]; at 1.2 µM -34% | [13]; at 3.7 µM -84% | [13]; at 11.0 µM -27% | [14]; [16] 35% | [15]; at 1.2 µM -44% | [15]; at 3.7 µM -72% | [15]; at 11.0 µM -44%
active: [1]; at 100.0 µM 99% | [2]; at 100.0 µM 91% | [3]; at 33.0 µM 74% | [3]; at 100.0 µM 99% | [4]; at 33.0 µM 76% | [4]; at 50.0 µM 88.1% | [4]; at 100.0 µM 98% | [5]; at 33.0 µM 83% | [5]; [17] 78% | [5]; at 50.0 µM 78.6% | [5]; at 100.0 µM 99% | [6]; at 33.0 µM 98% | [6]; at 100.0 µM 99% | [7]; [16] 98% | [7]; [17] 86% | [7]; at 50.0 µM 84.2% | [8]; at 100.0 µM 99% | [9]; [16] 91% | [9]; [17] 88% | [9]; at 50.0 µM 76% | [10]; [16] 98% | [10]; at 33.0 µM 91% | [10]; [17] 86% | [10]; at 50.0 µM 81.7% | [10]; at 100.0 µM 98% | [11]; at 100.0 µM 99% | [12]; at 33.0 µM 88% | [12]; at 100.0 µM 98% | [13]; at 33.0 µM 70% | [13]; at 100.0 µM 98% | [14]; [17] 89% | [14]; at 50.0 µM 92.8% | [15]; at 33.0 µM 75% | [15]; at 100.0 µM 98%

CCOc1ccccc1N1C(=O)CC(Sc2ccccc2N)C1=O (stereo unspecified)
inactive: [1]; at 1.2 µM 12% | [1]; at 3.7 µM 17% | [1]; at 11.0 µM 10% | [1]; at 33.0 µM 15% | [1]; at 100.0 µM 9% | [2]; at 1.2 µM 19% | [2]; at 3.7 µM 8% | [2]; at 11.0 µM 8% | [2]; at 33.0 µM 16% | [2]; at 100.0 µM 25% | [3]; at 1.2 µM 3% | [3]; at 3.7 µM -10% | [3]; at 11.0 µM -13% | [3]; at 33.0 µM -5% | [3]; at 100.0 µM 1% | [4]; at 1.2 µM 13% | [4]; at 3.7 µM 2% | [4]; [16] 39% | [4]; at 11.0 µM 17% | [4]; at 33.0 µM 10% | [4]; at 50.0 µM 0.8% | [4]; at 100.0 µM -20% | [5]; at 1.2 µM 2% | [5]; at 3.7 µM 10% | [5]; [16] 57% | [5]; at 11.0 µM -9% | [5]; at 33.0 µM 0% | [5]; at 50.0 µM -12.4% | [5]; at 100.0 µM -19% | [6]; at 1.2 µM -23% | [6]; at 3.7 µM -23% | [6]; at 11.0 µM -41% | [6]; at 33.0 µM -48% | [6]; at 100.0 µM -55% | [7]; [16] -5% | [7]; [17] 24% | [7]; at 50.0 µM 14.4% | [8]; at 1.2 µM 10% | [8]; at 3.7 µM 6% | [8]; at 11.0 µM 1% | [8]; at 33.0 µM -15% | [8]; at 100.0 µM -19% | [9]; [16] 39% | [9]; [17] 1% | [9]; at 50.0 µM -13.9% | [10]; at 1.2 µM -4% | [10]; at 3.7 µM 1% | [10]; [16] 30% | [10]; at 11.0 µM -10% | [10]; at 33.0 µM -23% | [10]; [17] 38% | [10]; at 50.0 µM 11.4% | [10]; at 100.0 µM -38% | [11]; at 1.2 µM -2% | [11]; at 3.7 µM -7% | [11]; at 11.0 µM -8% | [11]; at 33.0 µM -7% | [11]; at 100.0 µM -13% | [12]; at 1.2 µM -10% | [12]; at 3.7 µM -18% | [12]; at 11.0 µM -33% | [12]; at 33.0 µM -18% | [12]; at 100.0 µM -24% | [13]; at 1.2 µM 16% | [13]; at 3.7 µM 5% | [13]; at 11.0 µM 6% | [13]; at 33.0 µM 14% | [13]; at 100.0 µM -1% | [14]; [16] 37% | [14]; at 50.0 µM 16.5% | [15]; at 1.2 µM 1% | [15]; at 3.7 µM -12% | [15]; at 11.0 µM -22% | [15]; at 33.0 µM -13% | [15]; at 100.0 µM -24%
active: [4]; [17] 75% | [5]; [17] 85% | [14]; [17] 70%
